Source: article PMC5540273 (PLoS ONE, 2017)

Experiments:
Conditions in all cases: concentration: 1 μM, replicates: in singlicate; n = 1
[1] = system: RPS6KA4(Kin.Dom.1-N-terminal)
[2] = system: RPS6KA4(Kin.Dom.2-C-terminal)
[3] = system: RPS6KA5(Kin.Dom.1-N-terminal)
[4] = system: RPS6KA5(Kin.Dom.2-C-terminal)
[5] = system: T1, RSK1(Kin.Dom.1-N-terminal)
T1 construct: gene RPS6KA1

[6] = system: T2, RSK1(Kin.Dom.2-C-terminal)
T2 construct: gene RPS6KA1

[7] = system: T3, RSK2(Kin.Dom.1-N-terminal)
T3 construct: gene RPS6KA3

[8] = system: T4, RSK2(Kin.Dom.2-C-terminal)
T4 construct: gene RPS6KA3

[9] = system: T5, RSK3(Kin.Dom.1-N-terminal)
T5 construct: gene RPS6KA2

[10] = system: T6, RSK3(Kin.Dom.2-C-terminal)
T6 construct: gene RPS6KA2

[11] = system: T7, RSK4(Kin.Dom.1-N-terminal)
T7 construct: gene RPS6KA6

[12] = system: T8, RSK4(Kin.Dom.2-C-terminal)
T8 construct: gene RPS6KA6

[13] = system: S6K1
[14] = system: SBK1
[15] = system: SGK2
[16] = system: SGK3
[17] = system: SGK
[18] = system: SIK2
[19] = system: SIK
[20] = system: SLK
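Note: KINOMEscan kinase panel screen.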

Structure (SMILES)	%Inh [1] [%]	%Inh [2] [%]	%Inh [3] [%]	%Inh [4] [%]	%Inh [5] [%]	%Inh [6] [%]	%Inh [7] [%]	%Inh [8] [%]	%Inh [9] [%]	%Inh [10] [%]	%Inh [11] [%]	%Inh [12] [%]	%Inh [13] [%]	%Inh [14] [%]	%Inh [15] [%]	%Inh [16] [%]	%Inh [17] [%]	%Inh [18] [%]	%Inh [19] [%]	%Inh [20] [%]
CN1CCN(Cc2ccc(NC(=O)Nc3ccc(N(C)c4ccnc(Nc5ccc(CS(C)(=O)=O)cc5)n4)cc3)cc2)CC1.Cl [GW827654]	39	16	0	0	75	15	0	46	42	25	6	57	17	0	58	21	53	15	22	97.3
COc1cccc2c(-c3ccncc3)c(-c3ccc(F)cc3)nn12 [GW468513]	4	0	23	0	0	48	0	20	3	0	23	86	3	0	0	9	0	0	0	23
Fc1cc(Cl)ccc1Nc1ccnc2cc(-c3ccc(CN4CCOCC4)o3)ccc12 [GW560109]	35	0	9	0	6	28	14	44	100	0	0	90.3	26	37	6	0	0	100	97.4	32
CC(=O)Nc1cn2nc(Oc3cccc(NC(=O)c4cccc(C(F)(F)F)c4)c3)ccc2n1	47	0	0	6	0	0	0	30	0	5	0	9	0	0	1	0	0	18	32	21
O=C(Nc1n[nH]c2nc(-c3cccc(O)c3)ccc12)C1CC1 [SB-711805]	0	51	0	0	0	0	30	0	0	0	52	14	0	4	14	13	28	0	0	48
Cc1ccc(NC(=O)c2ccc(Cl)c(Cl)c2)cc1-c1ccc(C(=O)Nc2ccncc2)cc1 [GSK1398460]	25	0	15	0	24	2	0	22	7	9	0	23	0	15	0	14	0	9	8	29
Cc1nn2c(=O)cc(N3CCO[C@H](C)C3)nc2n1Cc1cccc(Cl)c1Cl [GSK2373693]	18	39	19	24	0	4	10	5	26	4	0	0	4	89	1	0	0	0	0	4
COC(=O)Nc1nc2ccc(Oc3ccc(NC(=O)Nc4cc(C(F)(F)F)ccc4F)cc3)cc2[nH]1.Cl [GW654607]	15	0	0	0	0	13	0	35	12	0	0	16	21	17	8	5	0	0	0	85
Cc1ccc(C)c(NC(=O)Nc2ccc(C)c(-c3ccc(C(=O)Nc4ccncc4)cc3)c2)c1 [GSK1398473]	37	0	4	14	0	0	37	18	27	3	0	18	3	14	0	8	0	0	3	17
COC(=O)Nc1nc2ccc(Oc3ccc(CC(=O)Nc4cc(C(F)(F)F)ccc4F)cc3)cc2[nH]1 [GW680903]	0	0	1	0	65	4	0	5	4	0	0	9	9	10	4	0	0	0	0	2
COc1cccc(NC(=O)NCCNc2ccnc(Nc3ccc(F)cc3)n2)c1 [GSK1379879]	0	0	0	34	18	0	3	0	3	0	0	0	0	40	12	2	3	4	0	7
CC(C)(C)c1ccc(C(=O)Nc2cn3cc(-n4ccnc4)ccc3n2)cc1	0	22	10	31	0	0	25	0	0	0	29	0	8	0	11	60	2	10	9	6
Cc1ccc(-c2ccc3occ(-c4ccc(S(C)=O)cc4)c3c2)nn1 (stereo not shown)	1	0	22	0	0	0	0	9	0	0	0	0	5	0	0	0	0	7	0	12
CCn1c(-c2nonc2N)nc2c(-c3ccccc3)ncc(OCCCN)c21.O=C(O)C(F)(F)F.O=C(O)C(F)(F)F [GSK260205]	0	0	31	8	19	50	80	0	99.7	1	67	90.3	44	9	0	71	1	36	11	99.1
Cl.Cl.NCC(NC(=O)c1cc(-c2cccnc2)c(-c2ccnc3[nH]ccc23)s1)c1ccccc1 (stereo not shown) [GSK1323434]	58	0	18	57	61	53	29	40	0	0	0	31	27	42	51	70	27	0	12	32
CCn1cnc2c(NCc3ccccc3)ncnc21 [SKF-96418]	13	0	11	0	0	0	30	0	0	0	9	0	17	0	2	3	2	0	0	0
CN(C)c1ncnc2nc[nH]c12 [SKF-31736]	1	0	0	11	0	0	39	0	0	0	28	8	29	0	23	0	14	0	0	0
CN(c1ccc2c(c1)nc(NCc1ccccc1)n2C)c1ccnc(Nc2ccc(CS(C)(=O)=O)cc2)n1.Cl [GW811603]	7	0	0	0	2	0	0	24	0	23	0	0	0	0	24	0	13	10	9	38
Cc1cc(-c2ccnc(Nc3cccc(C#N)c3)n2)cc(C)c1O [GSK1440913]	0	0	0	0	12	17	5	0	26	21	0	0	0	28	29	6	55	15	0	21
Cc1cccc(Nc2nc(N[C@H]3CCCC[C@H]3N)ncc2C(N)=O)c1.Cl [GSK986310]	32	0	22	0	46	20	53	28	23	12	12	30	16	71	4	0	0	26	53	72
